SMILES strings stand for the structures. “And” between values parts separate entries of the source, which are not always exact repeats. Equal entries are not always repeated. Results filed as inconclusive are left out. The source holds several records for some structures; these can differ, active in one and inactive in another. The source made the active and inactive calls. Unless noted, calls come from the whole dose curve.

Assay [1] in a line: Nuclear factor erythroid 2-related factor 2/antioxidant responsive element (Nrf2/ARE) small molecule agonists: qHTS cell viability counter screen in human keratinocytes (AID 1919968; active = well fitted curve in the direction sought with a large enough effect in the repeat runs; an effect the other way counts as inactive or inconclusive; note: nearly all actives have a fitted effect of over 55% in size; note: potency is the fitted concentration of half-maximal effect). In outline:
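Cytotoxicity was multiplexed with the Nrf2/ARE luciferase assay in the same wells. Stably transfected HaCaT keratinocytes were treated with test compounds for 23 h at 37 C. Cell viability was then measured by CellTiter-Fluor fluorescence.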

Assay [2] is described as follows: Nuclear factor erythroid 2-related factor 2/antioxidant responsive element (Nrf2/ARE) small molecule agonists: luciferase reporter gene qHTS assay in human keratinocytes (AID 1919969; note: nearly all actives have a fitted effect of over 35% in size; note: potency is the fitted concentration of half-maximal effect). (In general: Reporter assays use an easily measured gene product as a stand-in for the process of interest.)
The target in assay [3] is Gonadotropin-releasing hormone receptor (Homo sapiens) (UniProt P30968). Description: Human gonadotropin-releasing hormone receptor (GnRHR) small molecule agonists, calcium flux assay in GnRHR-HEK293 cells (AID 1920063). Note: nearly all actives have a fitted effect of over 35% in size. The procedure, abridged: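 Agonist activity was measured as intracellular calcium flux in HEK293 cells engineered to stably express human GnRHR. After dye loading for 1 hour at 37 C, compounds in DMSO were added and fluorescence was followed for 3 minutes.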
For orientation: Calcium assays in cells follow changes in intracellular calcium, usually with a dye or a luminescent sensor.

The target in assay [4] is KiSS-1 receptor (Homo sapiens) (UniProt Q969F8). The assay is described as follows: Human kisspeptin (KISS1R) small molecule agonists, calcium flux assay in KISS1R-HEK293 cells (AID 1920064; active = well fitted curve in the direction sought with a large enough effect in the repeat runs; an effect the other way counts as inactive or inconclusive). The procedure, abridged:
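Agonist activity is monitored as intracellular calcium rise in engineered HEK293 cells carrying human KISS1R. Cells are dye-loaded for 1 h at 37 C before compound addition, and fluorescence is recorded for 3 min.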

A short description of assay [5]: G protein-coupled receptor (GPCR) small molecule agonists, calcium flux assay: HEK293 wild type cell line counter screen (AID 1920065). The procedure, abridged: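 Seed cells, incubate 18 h (37 C, 5% CO2); add calcium dye, 1 h at 37 C; pin-transfer compounds, ATP control or DMSO; read fluorescence 480/540 nm each second for 3 min.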
Assay [6] is described as follows: p53 small molecule agonists, cell-based qHTS assay with human liver microsomes (AID 1963577).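 Note: p53 response element beta-lactamase reporter cells with liver microsomes plus NADPH.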 The procedure, abridged:
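Reporter activation was measured by LiveBLAzer fluorescence intensity in p53RE-bla cells, which had been exposed to compounds for 16 h at 37 C alongside 0.5 mg/mL human liver microsomes and 0.5 mg/mL NADPH (final concentrations).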

Assay [7] in a line: p53 small molecule agonists, cell-based qHTS assay with rat liver microsomes (AID 1963578). In outline: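 Compound in DMSO added to p53RE-bla cells 5 h post-plating; rat microsomes/NADPH 0.5 mg/mL final; 16 h, 37 C; LiveBLAzer 2 h RT.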
In general terms: qHTS replaces the single test concentration by a dilution series.

Assay [8] can be described thus: p53 small molecule agonists, cell-based qHTS assay with human liver microsomes: qHTS cell viability counter screen (AID 1963579). Note: nearly all actives have a fitted effect of over 45% in size. Note: potency is the fitted concentration of half-maximal effect. The procedure, abridged:
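HLM-supplemented (0.5 mg/mL final) and NADPH-supplemented (0.5 mg/mL final) p53RE-bla cultures, 4,000 cells per well, were dosed with compounds in DMSO for 16 h at 37 C; luminescent ATP detection (CellTiter-Glo, 30 min, room temperature) quantified surviving cells.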

Assay [9] is described as follows: p53 small molecule agonists, cell-based qHTS assay with rat liver microsomes: qHTS cell viability counter screen (AID 1963580). Note: nearly all actives have a fitted effect of over 45% in size. Note: potency is the fitted concentration of half-maximal effect. In outline:
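Cytotoxicity counter screen: intracellular ATP measured by CellTiter-Glo luminescence in the same wells as the beta-lactamase reporter read, on HCT-116 p53RE-bla cells exposed 16 h at 37 C to compounds with rat liver microsomes and NADPH, each 0.5 mg/mL final.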

Assay [10] in a line: p53 small molecule agonists, cell-based qHTS assay (AID 1963582; active = well fitted activation curve with a large enough effect in the signal ratio in the repeat runs, not every such curve was filed as active; the % refers to the signal ratio). In outline:
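Cells carrying a p53-responsive bla reporter are treated with test compounds for 16 h at 37 C; beta-lactamase activity is then detected with LiveBLAzer B/G FRET substrate after 2 h at room temperature.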

Assay [11] addresses 5-hydroxytryptamine receptor 2A (Homo sapiens) (UniProt P28223). The assay is described as follows: 5-hydroxytryptamine receptor 2A (HTR2A) small molecule antagonists, cell-based qHTS assay (AID 1963586). Note: nearly all actives have a fitted effect of over 45% in size. Note: potency is the fitted concentration of half-maximal effect. In outline: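 CHO cells stably expressing human HTR2A were plated for 18 h at 37 C, then loaded with calcium dye for 1 h. Compounds were preincubated 5 min at room temperature before DOI (4 nM solution) was added. Kinetic fluorescence was read for 3 min.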

The target is the same in assay [12]. The assay is described as follows: 5-hydroxytryptamine receptor 2A (HTR2A) small molecule agonists, cell-based qHTS assay (AID 1963587). Note: nearly all actives have a fitted effect of over 30% in size. Note: potency is the fitted concentration of half-maximal effect. The procedure, abridged: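 CHO cells stably expressing human HTR2A, plated 18 h, loaded with calcium dye 1 h at 37 C. Agonist mode: compounds added and intracellular calcium fluorescence recorded kinetically for 2 min at 1 sec intervals.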

The target of assay [13] is Muscarinic acetylcholine receptor M1 (Homo sapiens) (UniProt P11229). The assay is described as follows: Cholinergic receptor muscarinic 1 (CHRM1) small molecule antagonists, cell-based qHTS assay (AID 1963588). Note: nearly all actives have a fitted effect of over 40% in size. In outline: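 Compounds were tested at 15 concentrations in three independent runs. Dye-loaded CHRM1-CHO cells were exposed 5 min at room temperature before stimulation by acetylcholine added at 50nM. Intracellular calcium was read kinetically on FDSS for 3 min.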

The target is the same in assay [14]. Description: Cholinergic receptor muscarinic 1 (CHRM1) small molecule agonists, cell-based qHTS assay (AID 1963589). Note: nearly all actives have a fitted effect of over 35% in size. In outline: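 Cells were plated and incubated 18 h at 37 C/5% CO2, loaded with calcium dye for 1 h at 37 C, then treated with compounds in DMSO. Fluorescence was recorded kinetically at 1 sec intervals.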
Assay [15] in a line: cAMP Responsive Elements (CRE) small molecule agonists, cell-based qHTS assay (AID 1963590). In outline:
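Cells carrying a CRE-driven beta-lactamase reporter (HEK 293T) are seeded, incubated overnight (18 h), and treated with test compounds for 3 h at 37 C; reporter activity is then detected with a FRET substrate after 2 h at room temperature.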

A short description of assay [16]: cAMP Responsive Elements (CRE) small molecule antagonists, cell-based qHTS assay (AID 1963591; active = well fitted inhibition curve with a large enough effect in the signal ratio in the repeat runs, not every such curve was filed as active; the % refers to the signal ratio). In outline:
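Cells (CRE-bla HEK 293T, DMEM with 10% dialyzed FBS and 25 mM HEPES) are seeded and incubated 18 h. Compounds are added with NKH477 agonist at 0.25 uM final for 3 h, then FRET substrate for 2 h.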

Assay [17] has as its target Beta-2 adrenergic receptor (Homo sapiens) (UniProt P07550). Description: Adrenergic beta2 receptor (ADRB2) small molecule antagonists, cell-based qHTS assay (AID 1963592). Note: series mostly up to about 92 µM; nearly all actives have a fitted effect of over 50% in size. In outline: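 Assay format: CHO-ADRB2 cells, 18-20hr seeding at 37C/5% CO2, then compound plus 1nM isoproterenol agonist mix for 0.5hr RT. Homogeneous time-resolved fluorescence cAMP detection after 1hr, expressed as 665/615 nm ratio.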

The target of assay [18] is D(2) dopamine receptor (Homo sapiens) (UniProt P14416). The assay is described as follows: Dopamine D2 receptor (DRD2) small molecule agonists, cell-based qHTS assay (AID 1963594). Note: nearly all actives have a fitted effect of over 35% in size. Note: potency is the fitted concentration of half-maximal effect. The procedure, abridged:
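HEK293 cells stably expressing human DRD2, pre-treated with PDE inhibitor Ro20-1724 (0.1 mM final) and compound 10 min at room temperature, then stimulated with NKH477 (200nM […]) for 30 min. cAMP read by HTRF (665/620 nm).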

The target is the same in assay [19]. The assay is described as follows: Dopamine D2 receptor (DRD2) small molecule antagonists, cell-based qHTS assay (AID 1963595; active = well fitted inhibition curve with a large enough effect in the signal ratio in the repeat runs, with a control signal flat; the % refers to the signal ratio). In outline:
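In this cell-based antagonist screen, compounds act for 10 min at room temperature before a 30 min challenge with 12 nM quinpirole and 200 nM NKH477. cAMP is quantified by HTRF competition in DRD2-HEK293 cells containing 0.1 mM Ro20-1724.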

Assay [20] is described as follows: p53 small molecule agonists, cell-based qHTS assay: qHTS cell viability counter screen (AID 1963581). Note: nearly all actives have a fitted effect of over 45% in size. Note: potency is the fitted concentration of half-maximal effect. The procedure, abridged: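 Viability was counter-screened in parallel with the p53 agonist reporter by measuring intracellular ATP luminescence in the same HCT-116 p53RE-bla wells after 16 h compound treatment at 37 C.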

Chain of KiSS-1 receptor (Homo sapiens) (Q969F8 whole entry, looked up): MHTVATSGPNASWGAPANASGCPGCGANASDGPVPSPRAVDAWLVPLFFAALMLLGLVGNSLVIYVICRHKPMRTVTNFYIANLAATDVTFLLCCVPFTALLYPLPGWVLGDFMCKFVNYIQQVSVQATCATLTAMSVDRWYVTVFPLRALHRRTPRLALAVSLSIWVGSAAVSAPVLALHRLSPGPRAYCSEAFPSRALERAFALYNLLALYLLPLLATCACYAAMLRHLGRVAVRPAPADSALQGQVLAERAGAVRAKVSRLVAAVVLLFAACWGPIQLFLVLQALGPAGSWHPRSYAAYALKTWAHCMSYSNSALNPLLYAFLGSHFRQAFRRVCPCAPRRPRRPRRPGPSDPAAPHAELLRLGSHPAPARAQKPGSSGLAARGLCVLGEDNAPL
Chain of D(2) dopamine receptor (Homo sapiens) (P14416 whole entry, looked up): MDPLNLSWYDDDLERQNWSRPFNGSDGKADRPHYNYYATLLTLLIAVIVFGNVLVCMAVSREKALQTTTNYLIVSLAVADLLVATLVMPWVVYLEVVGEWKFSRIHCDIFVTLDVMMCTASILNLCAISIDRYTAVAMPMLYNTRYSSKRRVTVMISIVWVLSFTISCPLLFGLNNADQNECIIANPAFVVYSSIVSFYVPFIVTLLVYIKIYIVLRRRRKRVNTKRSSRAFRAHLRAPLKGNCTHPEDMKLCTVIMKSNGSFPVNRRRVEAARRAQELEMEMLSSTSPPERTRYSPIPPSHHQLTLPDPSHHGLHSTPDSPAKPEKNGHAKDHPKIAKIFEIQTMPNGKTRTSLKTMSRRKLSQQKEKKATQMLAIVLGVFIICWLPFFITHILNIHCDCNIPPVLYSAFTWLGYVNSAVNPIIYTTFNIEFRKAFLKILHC
Chain of 5-hydroxytryptamine receptor 2A (Homo sapiens) (P28223 whole entry, looked up): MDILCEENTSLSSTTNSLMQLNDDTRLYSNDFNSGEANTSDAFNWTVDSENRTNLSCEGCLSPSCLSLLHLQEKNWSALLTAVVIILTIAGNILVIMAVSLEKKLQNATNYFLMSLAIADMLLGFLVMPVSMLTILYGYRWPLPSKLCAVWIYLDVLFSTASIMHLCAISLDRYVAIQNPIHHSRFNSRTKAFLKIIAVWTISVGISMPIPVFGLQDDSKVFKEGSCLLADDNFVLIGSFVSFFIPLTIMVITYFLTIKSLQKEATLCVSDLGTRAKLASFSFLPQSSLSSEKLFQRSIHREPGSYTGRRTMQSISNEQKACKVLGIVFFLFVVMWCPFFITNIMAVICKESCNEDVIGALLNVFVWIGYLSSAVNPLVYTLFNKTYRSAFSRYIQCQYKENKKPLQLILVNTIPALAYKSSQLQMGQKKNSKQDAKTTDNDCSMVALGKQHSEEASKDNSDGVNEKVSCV
Chain of Gonadotropin-releasing hormone receptor (Homo sapiens) (P30968 whole entry, looked up): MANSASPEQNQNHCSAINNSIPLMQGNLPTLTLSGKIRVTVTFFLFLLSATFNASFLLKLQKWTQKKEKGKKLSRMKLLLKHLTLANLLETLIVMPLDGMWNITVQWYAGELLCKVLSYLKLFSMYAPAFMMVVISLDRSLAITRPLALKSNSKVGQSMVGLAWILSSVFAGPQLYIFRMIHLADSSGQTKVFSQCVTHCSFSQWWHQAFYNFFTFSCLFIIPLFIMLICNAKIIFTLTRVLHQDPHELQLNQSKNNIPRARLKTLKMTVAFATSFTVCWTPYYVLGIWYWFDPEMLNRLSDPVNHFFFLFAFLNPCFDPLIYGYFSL
Chain of Muscarinic acetylcholine receptor M1 (Homo sapiens) (P11229 whole entry, looked up): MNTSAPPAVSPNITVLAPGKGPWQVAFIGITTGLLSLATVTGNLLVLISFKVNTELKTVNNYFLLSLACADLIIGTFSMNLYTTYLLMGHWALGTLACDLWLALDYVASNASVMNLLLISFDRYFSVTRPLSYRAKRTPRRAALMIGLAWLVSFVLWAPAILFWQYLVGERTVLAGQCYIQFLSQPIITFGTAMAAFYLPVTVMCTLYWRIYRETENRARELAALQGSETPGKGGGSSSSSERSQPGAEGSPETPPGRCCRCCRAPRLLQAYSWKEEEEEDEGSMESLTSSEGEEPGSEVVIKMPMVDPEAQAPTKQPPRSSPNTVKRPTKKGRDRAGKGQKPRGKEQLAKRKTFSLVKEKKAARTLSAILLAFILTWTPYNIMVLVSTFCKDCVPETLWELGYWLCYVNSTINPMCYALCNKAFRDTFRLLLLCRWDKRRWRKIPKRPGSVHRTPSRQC
Chain of Beta-2 adrenergic receptor (Homo sapiens) (P07550 whole entry, looked up): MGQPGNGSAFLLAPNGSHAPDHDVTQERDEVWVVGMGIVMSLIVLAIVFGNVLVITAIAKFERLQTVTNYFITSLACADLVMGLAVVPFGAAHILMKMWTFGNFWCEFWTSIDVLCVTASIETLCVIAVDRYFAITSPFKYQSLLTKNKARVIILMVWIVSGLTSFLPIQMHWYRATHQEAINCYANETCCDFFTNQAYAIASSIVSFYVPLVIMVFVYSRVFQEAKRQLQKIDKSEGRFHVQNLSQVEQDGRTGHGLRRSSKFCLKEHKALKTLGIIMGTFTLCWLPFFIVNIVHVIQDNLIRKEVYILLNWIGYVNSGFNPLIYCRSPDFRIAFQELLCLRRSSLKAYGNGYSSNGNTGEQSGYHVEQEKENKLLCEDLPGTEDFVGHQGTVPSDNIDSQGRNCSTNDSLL

With `c1nc[nH]n1`, the Potency entry in assay [1], in assay [2], in [3], in assay [4], in [5] and in assay [6] was “inactive” each time. Further, the Potency result in assay [7], in assay [8], in [9], in [10], in assay [11] and in assay [12] was “inactive” throughout. For the same compound, the Potency result in assay [13], in [14], in [15], in assay [16], in [17] and in assay [18] was “inactive” in each case. Also, in assay [19], the Potency result was “inactive”.

`O=S(=O)(c1ccc(Cl)cc1)c1cc(Cl)c(Cl)cc1Cl`: the Potency result in assay [1], in assay [3], in [4], in assay [5], in assay [6] and in [7] was “inactive” throughout. The Potency result in assay [8], in assay [9], in assay [20], in assay [11], in assay [12] and in assay [13] was “inactive” each time. Also, the Potency result in assay [14], in assay [15], in assay [16], in assay [18] and in assay [19] was “inactive” throughout. Also, in assay [2], the Potency was 48.5 µM (active).

As for `CCCCCCCCn1sccc1=O`, the Potency in assay [1] was 1.22 µM (active) and 1.43 µM (active); in [2], 612 nM (active) and 641 nM (active); in assay [8], 40.9 µM (active) and inactive; in assay [9] it was 4.09 µM (active) and 1.35 µM (active); in [20], 40.9 µM (active) and 38.1 µM (active); in assay [11], “inactive and 1.11 µM (active)”. Besides, the Potency result in assay [12] is “inactive and 25.7 µM (active)”; in assay [18], 42.8 µM (active). In addition, the Potency entry in assay [3], in assay [4], in [5], in assay [6], in assay [7] and in assay [13] was “inactive” throughout. Besides, the Potency result in [14], in assay [17] and in [19] was “inactive” in each case.

As to `ClC1=C(Cl)[C@]2(Cl)[C@@H]3[C@@H](Cl)[C@@H](Cl)C[C@@H]3[C@@]1(Cl)C2(Cl)Cl`, the Potency entry in assay [1], in [2], in assay [3], in assay [4], in assay [5] and in assay [6] was “inactive” each time. Moreover, the Potency result in assay [7], in [8], in assay [9], in assay [10], in assay [11] and in [12] was “inactive” in each case. Further, the Potency entry in [13], in [14], in [15], in assay [16] and in assay [17] was “inactive” throughout.

As to `Nc1ccccc1Cl`, the Potency entry in assay [1], in [2], in assay [3], in [4], in assay [5] and in assay [6] was “inactive” each time. In addition, the Potency entry in assay [7], in [8], in assay [9], in assay [20], in assay [11] and in assay [12] was “inactive” each time. In addition, the Potency entry in [13], in assay [14], in [15], in [16], in assay [17] and in assay [18] was “inactive” each time. For the same compound, the Potency entry in [19] was “inactive”.

On to `CC(C)(O)C(=O)Nc1ccc([N+](=O)[O-])c(C(F)(F)F)c1`, for which the Potency result in [1], in assay [2], in assay [3], in assay [4], in [5] and in [6] was “inactive” throughout. In addition, the Potency entry in assay [7], in assay [8], in assay [9], in assay [20], in assay [11] and in assay [12] was “inactive” in each case. Further, the Potency entry in assay [13], in [14], in assay [16], in [17], in [18] and in assay [19] was “inactive” throughout.

As to `N#Cc1nn(-c2c(Cl)cc(C(F)(F)F)cc2Cl)c(N)c1S(=O)C(F)(F)F` (stereo not given), in assay [1], the Potency was 61.5 µM (active). For the same compound, the Potency result in assay [2], in [3], in [4], in [5], in [6] and in [7] was “inactive” throughout. Moreover, the Potency result in assay [8], in [9], in assay [20], in assay [11], in assay [12] and in [13] was “inactive” in each case. The Potency result in assay [14], in assay [17], in assay [18] and in assay [19] was “inactive” throughout.

The record behind these values is PubChem BioAssay (Tox21).
